The assay deals with VDR:RXRa (NR concentration 270 nM, RXRa partner concentration 90 nM). Briefly: PBM binding z-score (relative to random genomic background probes); higher = stronger binding; sequences stand for … in GC…GCGATTGACAGCGTAGAATGAAGG
The protocol:
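Protein-binding microarray (Agilent 4x180K custom design, double-stranded 60-nt probes: 5' GC cap, 34-nt variable region, 24-nt constant primer region; full probe sequence given). Purified or IVT nuclear receptor:RXRα heterodimers (3:1 NR:RXRα, mostly 270:90 nM) or homodimers were incubated for 1 h in PBS with 2% milk and no ligand, then detected with Alexa488 antibodies. Fluorescence from o1-orientation probes (~5 replicates averaged) was converted to z-scores against 500 random hg19 background probes. Variable regions are seed direct-repeat (DR0–DR5) sites, all their single-nucleotide variants and half-site ablations.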
In the case of TCTAGCAGGCCAGAGGGTCACACAAGAGGTACGG, the PBM binding z-score is 2.26.

TCATATAGGTAAATGCTAGGTGAGAGTCCGATCT registered a PBM binding z-score of 0.644.

On to ATATGTATGTTATCGGGTCATTCAGTTTGCGCAT, for which the PBM binding z-score came to 4.9.

In turn, CGTCCAAGGTCAGAGAGGTCAATGAATGCCGAGT displayed a PBM binding z-score of 7.79.

The sequence TCTTGTAGATCAATAGAGGTTAACAAAGTGCGCT showed a PBM binding z-score of 2.2.

Sequence GCTTGGAGATCAAGGTTAAGAAAGACTAAGCTAA showed a PBM binding z-score of 0.128.

GCGACTGGGGCATCAGCCGGTTACCATAACTTAA returned a PBM binding z-score of -0.669.

AATAGAGGGTCATCGTAGGCCAGAGTACGCACAG yielded a PBM binding z-score of 4.64.

Consider TCTTGTAGATCAAAGTTTAAGAAAGCCGAAGCCT, for which the PBM binding z-score was found to be 0.555.

The sequence ATACCAAGGTGATCGTTAGGTCGTTGATACTAAC registered a PBM binding z-score of 0.566.

TCATATTGGTAAAAGGTGAAAGTCGGTGTGGTAA came in with a PBM binding z-score of 1.64.

Take TCTAGTAGATCAAGCAGGTTAAGAAAGCCTGAGT: the PBM binding z-score came out at 0.576.

Regarding CGTCCAAGGTCAGAGATGTCAGTGAATGCCGAGT, the PBM binding z-score is 3.64.

As for GCGTATAGGTAATACAAGGTGAAAGTCCGATTGT, the PBM binding z-score worked out at 0.306.

Sequence CCTTACGGGTCAAGGTTATAGCTCGGGTGGTACG had a PBM binding z-score of 3.3.

Turning to CCGACTGGGGCATAAGGTAACCATAAGCCAGCCC, the PBM binding z-score was -0.407.

As to TCTTGTAGATCAACAGGAGGTTAAGACAGATCGA, the PBM binding z-score worked out at 0.563.

CGTCCAAGGTCAGAGAGGGCAGTGAATGCCGAGT: the PBM binding z-score is 6.5.

The sequence GCTTGTTGATCAAGGTTAAGAAAGACTAAGCTAA gave a PBM binding z-score of 0.122.

Regarding ATATGTAGGTTAAGTGTCATTCAGGTTGGTTCGC, the PBM binding z-score is 2.28.

For TCATATAGGTAAAGGTGAGAGTCGAACGATATGA, the PBM binding z-score stood at 0.633.

Take AAAGACAGGTGATGAAGGTAACTCAGGCTATCAT: the PBM binding z-score was 0.521.

In the case of TCGAGTCGGTTACCAATGGGGCATTCAGCTTTCT, the PBM binding z-score is -0.384.

With TCTGACAGGTGAAGGTAACTCAGGTACGCAGTCG, the PBM binding z-score came to 0.667.

For CCTACTGGGCCAAAAAGGTGATTGATGCCGATAA, the PBM binding z-score is -0.0906.

For CCGACTGGGGCAGAAAGGTTACCAGACCATCCGG, the PBM binding z-score came out at 0.696.

Sequence CAAACTAGGTTACGAAAGGTCAAAGTCGAATGAC gave a PBM binding z-score of 5.53.

In turn, CGAAGTAGGTCAGAACAGGACAGTGAAGGATGAT returned a PBM binding z-score of 0.559.

CAAACTAGGTCACGAAAGGTGAAAGTCGAATGAC yielded a PBM binding z-score of 4.19.

ATTGAAAGGTCGAGGTGAGTATAGAGAAAGGGAA gave a PBM binding z-score of 2.87.

As to CGTCAAAGTTCATCTAAGGTAACGTAAAGCACGC, the PBM binding z-score was 5.24.

For TCTATTAGTTGAAGGGCAACAGACGAGTCCGTTT, the PBM binding z-score was 1.01.

CGAACTAGGTCATTGACAGGACAGTGTATAGTAA: the PBM binding z-score came out at 2.05.

As to CAAACTAGGTCACCGGAAGGTCAAAGTACGCATG, the PBM binding z-score is 6.17.

As to ATCTCTAGGTAAAGTTCAGGGAAAGATCGATAGA, the PBM binding z-score came to 1.73.

With ATCGAAAGGTCGAGGTTAGTATAGAGAAAGGGAA, the PBM binding z-score amounted to 2.75.

As for TCAGACAGGTGAAGGTAACTAAGGTACGCAGTCG, the PBM binding z-score came out at 1.01.

The sequence TCTAGTTGCTCACGGAGGTCACACACGACGGGTA returned a PBM binding z-score of 3.64.

TCTTGTAGAACAAGCAGGTTAAGAAAGCCTGAGT registered a PBM binding z-score of 0.279.

As for TCTAGCAGGCCAGAAGGTCACTCAAGAGGTACGG, the PBM binding z-score came out at 2.16.

For the origin of these results see the supplement of paper PMC6555819.
